Shown are actives, neighbours in structure and some others; about 0.18% of the full set was active somewhere.
ERG Ets-DNA blk = blocks human ERG Ets domain binding to DNA. fluorescence polarization, His-ERG Ets domain / labelled DNA. Potency, µM (series often up to 76.9 µM), for inactives: at the top dose FP activity, negative = inhibition, actives largely listed as inhibitors. actives 0.028% (n = 370,000). AID 624246; active = well fitted inhibition curve with a large enough effect in the polarisation, with a control signal flat; inconclusive = small, poorly fitted or top-dose-only effect, or effect the other way, or a change in a side signal; inactive = no such curve, though single readings can be large or run the other way; the % refers to the polarisation;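 also: polarization taken with two DNA probes labelled with fluorescein and Texas red; potency is read from the fitted curve at half-maximal effect; % of control where 0% means no effect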
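His-tagged ERG Ets domain (1 uM in the protein solution; 300mM KCl, 50mM Tris-HCl, 1mM EDTA, 1mM DTT, pH 7.5) received compound, then a probe mix of 5 nM fluorescein-DNA and 100nM Texas-615-DNA. Fluorescence polarization was read for both dyes.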
TSG101-PTAP inh = blocks PTAP/TSG101 interaction to inhibit HIV-1 budding; Q99816; Fluorescence polarization, FITC-PTAP peptide / Tsg101 binding; Potency, µM (top dose mostly 115 µM), inactives show at the top dose activity change, negative = inhibition, most hits filed as inhibitors; 340,000 tested, under 10 active; active = well fitted inhibition curve with a large enough effect in the main read-out, with a control signal flat, not every such curve was filed as active; inconclusive = small, poorly fitted or top-dose-only effect, or effect the other way, or a change in a side signal; inactive = no such curve, though single readings can be large or run the other way; also: potency is read from the fitted curve at half-maximal effect; % of control where 0% means no effect
Target sequence (Q99816 whole entry, looked up): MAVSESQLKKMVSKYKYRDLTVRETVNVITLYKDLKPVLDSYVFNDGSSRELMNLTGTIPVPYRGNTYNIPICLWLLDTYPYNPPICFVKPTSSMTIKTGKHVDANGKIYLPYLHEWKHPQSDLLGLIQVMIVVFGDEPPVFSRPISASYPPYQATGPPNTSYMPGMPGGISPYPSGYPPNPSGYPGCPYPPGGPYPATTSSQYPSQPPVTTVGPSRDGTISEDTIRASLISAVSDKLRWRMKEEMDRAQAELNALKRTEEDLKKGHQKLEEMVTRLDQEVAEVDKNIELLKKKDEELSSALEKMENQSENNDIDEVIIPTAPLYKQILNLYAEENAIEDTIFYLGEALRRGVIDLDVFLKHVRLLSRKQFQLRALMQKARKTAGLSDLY
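Fluorescence polarization binding of Tsg101 binding domain (10 uM final) to FITC-labeled PTAP peptide (50 nM final) in HEPES pH 7.5 buffer with NaCl, Tween 20, EDTA, TCEP. Compounds added before peptide; binding 20 min at RT.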
Apoferritin bind = binds horse apoferritin like a general anesthetic; Potency, µM (titrated, usually from 77.5 µM), without a hit: at the top dose activity change, negative = displacement, usual class: inhibitors; P02791; actives 0.074% (n = 350,000); apoferritin/1-aminoanthracene competitive binding, fluorescence; also: potency is read from the fitted curve at half-maximal effect; % is scaled to controls: 0 for no effect and ±100 for the full control effect; nearly all actives have a fitted effect of over 20% in size
Target sequence (P02791 2-175 limits assumed): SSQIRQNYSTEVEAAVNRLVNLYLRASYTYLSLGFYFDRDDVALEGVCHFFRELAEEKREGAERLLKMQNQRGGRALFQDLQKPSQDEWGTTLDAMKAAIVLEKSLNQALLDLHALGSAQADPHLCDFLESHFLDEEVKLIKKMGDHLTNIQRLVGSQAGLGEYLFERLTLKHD
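Apoferritin-based anesthetic binding model; compound displacement of fluorescent 1-AMA measured as endpoint fluorescence after 10 minutes at room temperature, scaled to free-ligand and complex controls.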
mIDH1 inhibitor = blocks human mutant IDH1 R132H enzyme; O75874; IDH1-R132H enzyme, NADPH consumption, diaphorase/resazurin fluorescence; Potency, µM (series often up to 76.6 µM), for inactives: top-dose activity change, negative = inhibition, hits mostly inhibitors; actives 0.093% (n = 390,000); also: potency is read from the fitted curve at half-maximal effect; % is scaled to controls: 0 for no effect and ±100 for the full control effect; nearly all actives have a fitted effect of over 65% in size
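IDH1-R132H (0.5 ug/mL dispensed) in pH 7.5 Tris buffer was preincubated 30 min with compound, then given a substrate mix of 0.016 mM NADPH and 2 mM alpha-KG for 80 min at room temperature; remaining NADPH was read by diaphorase/resazurin fluorescence.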
Resorufin autofl = autofluorescence interference, mutant IDH1 hit counter-screen. shares compounds with mIDH1 inhibitor. Resorufin detection reagent fluorescence interference, cell-free. inhibition of signal, % at 51.2 µM. 750 tested, under 10 active. AID 623980;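 also: 0% = wells with normal resorufin and full inhibition = wells lacking resorufin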
IDH1 WT = wild-type IDH1 (human) inhibition counterscreen; shares compounds with mIDH1 inhibitor; WT IDH1 enzyme, NADPH diaphorase/resazurin fluorescence; Potency, µM (series often up to 115 µM), without a hit: at the top dose activity change, negative = inhibition, hits mostly inhibitors; actives 9% (n = 750);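 also: potency is read from the fitted curve at half-maximal effect; 0% = full WT IDH1 enzyme control and full inhibition = no enzyme wells; nearly all actives have a fitted effect of over 55% in size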
IDH1 R132H conf = confirmation of human mutant IDH1 inhibitors. Potency, µM (doses to about 76.6 µM), without a hit: top-dose activity change, negative = inhibition, hits mostly inhibitors. actives 83% (n = 750). AID 624002. shares compounds with mIDH1 inhibitor. IDH1 R132H enzyme, NADPH diaphorase/resazurin fluorescence; also: potency is read from the fitted curve at half-maximal effect; nearly all actives have a fitted effect of over 50% in size
The depositor's hits bear a star; u = inconclusive; x = no result given; [ ] = another dose, or the depositor's remark. Unless noted, calls follow the shape of the dose curve; as a rule, active = well fitted curve in the direction sought with a large enough effect; inconclusive = small, poorly fitted or top-dose-only effect, or another doubt; inactive = no such curve, though single readings can be large; an effect the other way counts as inactive or inconclusive.

SMILES | ERG Ets-DNA blk | TSG101-PTAP inh | Apoferritin bind | mIDH1 inhibitor | Resorufin autofl | IDH1 WT | IDH1 R132H conf
O=S(=O)(c1ccc(NC(=S)N/N=C/c2ccc(O)c(O)c2)cc1)N1CCOCC1 | -2% | -6% | 8% | 2% | x | x | x
O=C(O)c1ccc(Cl)c(S(=O)(=O)N(Cc2ccccc2)c2ccccc2Cl)c1 | -1% | -3% | -2% | 29µM* | 8 | -4% | 32µM*
Cc1c(C)c2c(OCC(=O)O)cc3c(c2oc1=O)CCC(C)(C)O3 | -7% | -2% | 45% | u | 1 | u | 18µM*
Cc1nc2ccc(NC(=S)N3CCN(c4ccccn4)CC3)cc2nc1C | -10% | -2% | 7% | 1% | x | x | x
C[C@@H]1C[C@H]2[C@@H]3CCC4=CC(=O)C=C[C@]4(C)[C@@]3(Cl)[C@@H](O)C[C@]2(C)[C@@]1(OC(=O)c1ccco1)C(=O)CCl | 5% | 1% | x | 35µM* | 0 | 12% | 8.9µM*
Cc1cc(C)c(C(=O)N2CCCC(N3CCN(c4ccc(F)cc4)CC3)C2)o1 (centres undefined) | -13% | -4% | -4% | 4% | x | x | x
Cc1ccccc1N=C1c2cc([N+](=O)[O-])ccc2-c2ncccc21 | 3% | 1% | -9% | u | -2 | 0% | 22µM*
C[C@H](CO)N1C[C@H](C)[C@@H](CN(C)Cc2ccc(C(=O)Nc3ccccc3N)cc2)Oc2c(NC(=O)C3CCCCC3)cccc2C1=O | 0% | 1% | x | 40µM* | -14 | u | 28µM*
Cc1occc1C(=O)NCc1ccccc1F | -1% | x | -12% | 0% | x | x | x
COc1c(CC=C(C)C)cc(C2CC(=O)c3c(O)cc(O)cc3O2)cc1CC=C(C)C (centres undefined) | 2% | -1% | u | 35µM* | -1 | 40µM* | 25µM*
CCOc1ccc(-c2cc(NC(=O)c3c(F)cccc3F)c(C(=O)O)s2)cc1 | -1% | 0% | -10% | 1% | x | x | x
O=[N+]([O-])c1ccccc1-c1ccc(C(=S)N2CCCCC2)o1 | -25% | -2% | u | 3% | x | x | x
COc1cccc(N(C(=O)c2csnn2)C(C(=O)NC2CCCC2)c2ccccc2)c1 (centres undefined) | -3% | -4% | -1% | u | 4 | -4% | 40µM*
O=c1c(O)c(-c2cccs2)oc2ccccc12 | -10% | -2% | 177% | 1% | x | x | x
Nc1nnc(CSCc2ccccc2Cl)s1 | -5% | 0% | u | 2% | x | x | x
N#CC1=C(N)C2=CCCC[C@H]2[C@H](c2cccc(F)c2)C1(C#N)C#N | 3% | -1% | 5% | 46µM* | -8 | 48% | 45µM*
Cc1nnsc1NC(=O)OCc1ccc(C(C)(C)C)cc1 | -12% | 2% | -12% | u | 3 | 2% | -3%
Cc1ccc(-n2ncc3c(=O)[nH]c(SCC(=O)N4CCCc5ccccc54)nc32)cc1 | -5% | -4% | 41% | u | -6 | 10% | 28µM*
O=C1NC[C@H](Cc2ccccc2)N(C[C@H]2CCCN2C[C@H](Cc2ccccc2)N2C[C@H](Cc3ccccc3)N(CCc3ccccc3)C(=O)C2=O)C1=O | -1% | 0% | x | u | 0 | 1% | 28µM*
CCCCN(CC)C(=O)CSc1nc2n[nH]c(C)c2c(=N)n1-c1cccc(C)c1 | u | -10% | -6% | -11% | x | x | x
Cc1cc(C)cc(N(C(=O)Cc2cccs2)C(C(=O)NC2CCCC2)c2ccc(C)o2)c1 (centres undefined) | x | -2% | 5% | 7.4µM* | -8 | 10% | 4µM*
O=C(CN1C(=O)COc2ccc(S(=O)(=O)N3CCCCCC3)cc21)Nc1cccc(Cl)c1 | 6% | x | -7% | u | -1 | 5% | u
O=C(NCC1CCCO1)c1nn2c(C(F)(F)F)cc(-c3cccs3)nc2c1Cl (centres undefined) | 3% | -12% | -8% | 16% | x | x | x
Cc1ccc(C)c(S(=O)(=O)N=Nc2c(O)[nH]c3ccccc23)c1 | 10% | -5% | -8% | u | x | x | x
CCOC(=O)C1(CCSC)NC(c2ccco2)C2C(=O)N(CC)C(=O)C21 (centres undefined) | -2% | -4% | -4% | 13% | x | x | x
SMILES | ERG Ets-DNA blk | TSG101-PTAP inh | Apoferritin bind | mIDH1 inhibitor | Resorufin autofl | IDH1 WT | IDH1 R132H conf
CCOc1cccc(N(C(=O)C2COc3ccccc3O2)C(C(=O)NC2CCCCC2)c2ccc(O)cc2)c1 (centres undefined) | 0% | -3% | 6% | u | 5 | 10% | 5.6µM*
CN1C=CC2=C(C#N)C(N)C(C#N)(C#N)[C@H](c3ccccc3)[C@H]2C1 (some centres undefined) | -13% | -20% | 74% | u | 2 | 38% | u
CC(C)=CCC/C(C)=C/CNC(=O)C[C@H]1C[C@H](C(=O)N2CCCCC2)[C@@]2(C)c3[nH]c4cc(CCC(=O)N(C)C)ccc4c3CCN2C1=O | 2% | -8% | x | u | -7 | -8% | 25µM*
O=C(COC(=O)c1ccc(F)c([N+](=O)[O-])c1)NC(=O)NCc1ccccc1 | -1% | -2% | x | 46µM* | -8 | -14% | 28µM*
Cc1cc(-c2ccccc2)n[nH]1 | 7% | -1% | -9% | -5% | x | x | x
Cc1c(C)c2c(OCC(=O)NCC(=O)NCC(=O)O)cc3c(c2oc1=O)CCC(C)(C)O3 | -4% | -5% | -4% | 15% | x | x | x
COCCN1Cc2cc3cc(C)ccc3nc2SC1=Nc1cccc(OC)c1 | -4% | -3% | -4% | 6% | x | x | x
Cc1ccc2[nH]c(=O)c3cc(C(=O)N(C)c4ccc(C)c(C)c4)sc3c2c1 | -4% | -14% | 3% | 52µM* | 0 | -12% | 16µM*
